Assay outcomes as filed in PubChem BioAssay.
MsrA act: activates bovine MsrA enzyme; purified bovine MsrA, absorbance read-out; activation, % at 10.6 µM; hit rate 0.3% among 360,000; AID 602163; in the data active means activation above about 7.5%
PKA-R1A activ: PKA-R1A complex activation | PKA-R1A dissociation, Cy5-IP20 fluorescence polarization; scaled: DMSO 0%, 113 µM cGMP 100% | activation, % at 11.4 µM | hit rate 0.083% among 340,000 | AID 504707;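 active means percent activation above the mean of all tested compounds plus 3 SD, cut at about 19% in these data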;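 further: higher means more PKAc released from R1A so a rise in polarization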
PKA-R2B activ: activators of human PKA-R2B complex | P22694+P31323 | PKA-R2B holoenzyme dissociation, Cy5-IP20 fluorescence polarization; R2B truncated from residue 108, S112A mutant; 0% DMSO only, 100% 113 µM cGMP | activation, % at 11.4 µM | hit rate 0.079% among 340,000 | AID 504700;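 active means activation above a cutoff set at the mean over all compounds plus 3 SD, cut at about 18% in these data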;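 further: higher means more holoenzyme dissociation and a rise in polarization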
Target sequence (P31323 whole entry, looked up, other chains not shown, the tested form may be a part): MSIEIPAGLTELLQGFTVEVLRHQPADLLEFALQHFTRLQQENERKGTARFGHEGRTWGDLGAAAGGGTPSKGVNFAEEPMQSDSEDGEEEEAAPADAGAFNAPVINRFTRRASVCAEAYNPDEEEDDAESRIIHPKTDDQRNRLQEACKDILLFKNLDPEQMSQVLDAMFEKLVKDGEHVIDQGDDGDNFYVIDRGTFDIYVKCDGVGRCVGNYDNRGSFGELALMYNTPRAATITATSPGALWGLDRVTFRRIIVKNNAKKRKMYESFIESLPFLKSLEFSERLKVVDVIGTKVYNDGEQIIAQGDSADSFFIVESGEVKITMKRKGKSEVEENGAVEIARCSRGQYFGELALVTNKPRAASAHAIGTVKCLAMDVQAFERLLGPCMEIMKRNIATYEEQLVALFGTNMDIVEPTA
MsrA inhibitor: inhibits bovine methionine sulfoxide reductase A | purified bovine MsrA, absorbance read-out | inhibition, % at 15.5 µM | hit rate 0.75% among 360,000
R2B FP artifact: counter-screen for PKA-R2B activators: fluorescence polarization artifacts; shares compounds with PKA-R2B activ; FP artifact counterscreen; activation, % at 11.4 µM; hit rate 6% among 270; in the data active means activation above about 20%;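 further: Cy5 labelled IP20 peptide probe with compound but no PKA protein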
PKA-R2B confirm: confirmation of human PKA-R2B complex activators; shares compounds with PKA-R2B activ; AID 504797; hit rate 9% among 270; activation, % at 11.4 µM; fluorescence polarization, activation; in the data active means activation above about 19%
Target sequence (P31323 whole entry, looked up): as the sequence (P31323 whole entry, looked up, other chains not shown, the tested form may be a part) above
R1A FP artifact: counter-screen for PKA-R1A activators: fluorescence polarization artifacts; shares compounds with PKA-R1A activ; activation, % at 11.4 µM; hit rate 7% among 280; AID 504799; Cy5-IP20 peptide alone, fluorescence polarization artifact counterscreen;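 active means mean activation over triplicate runs exceeds the adjusted cutoff derived for the parent primary screen, cut at about 19% in these data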;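 further: no PKA protein present so any polarization rise reflects compound interference; higher means stronger polarization artifact and likely false positive in parent screen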
PKA-R1A act conf: confirmation of PKA-R1A complex activators. shares compounds with PKA-R1A activ. Cy5-IP20 fluorescence polarization, PKA-R1A holoenzyme dissociation. activation, % at 11.4 µM. hit rate 9% among 280;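 active means mean activation over replicate wells exceeds the adjusted hit threshold taken from the earlier primary screen, cut at about 20% in these data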
MsrA activ conf: confirmation of bovine methionine sulfoxide reductase A activators. hit rate 12% among 1,000. activation, % at 10.6 µM. shares compounds with MsrA act. purified bovine MsrA, absorbance read-out. AID 602270; in the data active means activation above about 4%;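 further: enzyme coupled to thioredoxin and thioredoxin reductase with NADPH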
MsrA inh confirm: bovine MsrA inhibition, confirmed; shares compounds with MsrA inhibitor; purified bovine MsrA, absorbance read-out; inhibition, % at 15.5 µM; hit rate 41% among 2,300; AID 651822;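 further: coupled to thioredoxin reductase with NADPH and selenocystamine and DMSO as substrate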
Large screens that a line does not name were inactive (follow-up assays come after a bar, where shown); ! = not active in a repeat. Only some compounds are listed: those with a hit (about 1.1% of all), similar ones and a draw of the others. Unless noted, no stated cut-off is given here; in the data, active means inhibition above about 4.5%; inactive means the rest.

O=C(NN=Cc1ccc(N(CCCl)CCCl)cc1Cl)c1cccnc1	none
O=C(N/N=C/c1c(O)n(CCc2ccccc2)c(=O)[nH]c1=O)c1ccccc1O	MsrA inhibitor 4.9 | MsrA inh confirm inactive
O=c1[nH]c(=S)n(C2CC2)c(O)c1C=NCC1CCCO1 (stereo not drawn)	MsrA inhibitor 6.2 | MsrA inh confirm inactive
CCOc1cc(C=C2C(=O)NC(=S)NC2=O)ccc1O	MsrA inhibitor 4.8 | MsrA inh confirm inactive
CCn1cc(CN2CCCC(C(=O)c3cccc(OC)c3)C2)c(C)n1 (stereo not drawn)	none
CCOP(=O)(CCP(=O)(OCC)OCC)OCC.C[CH2][Sn]([Cl])([Cl])[CH2]C	MsrA inhibitor 56 | MsrA inh confirm 51
CN1OC[C@@H]2CN3C4(C[C@@H]21)c1ccccc1C3(c1ccccc1)c1ccccc14	none (no result: MsrA act, PKA-R1A activ, PKA-R2B activ)
O=c1[nH]c(=S)n(Cc2ccc(F)cc2)c(O)c1C=NCc1cccnc1	MsrA inhibitor 4.8 | MsrA inh confirm inactive
O=C(NCCN1CCC2(CC1)C(=O)NCN2c1ccccc1)c1cc(C(F)(F)F)ccc1C(F)(F)F	none (no result: MsrA act, PKA-R1A activ, PKA-R2B activ)
COP(=O)(OC)OC=C(Cl)Cl	none (no result: MsrA act, PKA-R1A activ, PKA-R2B activ)
CCOC(=O)c1cc2c(cn1)[C@@H](CCO)NC2	none
Nc1c(Br)cc2c3c(cccc13)-c1ccccc1-2	none (no result: MsrA act, PKA-R1A activ, PKA-R2B activ)
COc1ccc(C=C2C(=O)NC(=S)NC2=O)cc1OC	none
Cc1ccc(/C=C2/C(=O)NC(=O)N(CCc3ccc(F)cc3)C2=O)o1	PKA-R2B activ 24 | R2B FP artifact inactive | PKA-R2B confirm inactive
CCOP(=O)(OCC)OCC	none
CC(C)n1c(O)c(C=NCc2ccccc2)c(=O)[nH]c1=S	MsrA inhibitor 5.2 | MsrA inh confirm inactive
Cc1cc(N(CCCl)CCCl)ccc1C=NNC(=O)c1cccnc1	MsrA inhibitor 5.3 | MsrA inh confirm inactive
COc1cc2c(c(OC)c1OC)-c1ccc(C(=O)O)cc1[C@@H](NC(C)=O)CC2	MsrA act 19 | MsrA activ conf inactive
Cc1ccccc1-n1c(O)c(C=Nc2ccc3c(c2)OCO3)c(=O)[nH]c1=O	MsrA inhibitor 4.7 | MsrA inh confirm inactive
COC(=O)C1C(OC(=O)c2ccccc2)CC2CCC1[N+]2(C)C (stereo not drawn)	none (no result: MsrA act, PKA-R1A activ, PKA-R2B activ)
N/C(=N\[N+](=O)[O-])N/N=C/c1ccc(O)cc1	MsrA inhibitor 5.3 | MsrA inh confirm inactive
O=c1[nH]c(=O)n(-c2cccc(Cl)c2)c(O)c1C=NCCCN1CCOCC1	MsrA inhibitor 13 | MsrA inh confirm 6.8
O=C(N/N=C/c1c(O)n(CCc2ccc(F)cc2)c(=O)[nH]c1=O)c1ccccc1	none (no result: PKA-R1A activ, PKA-R2B activ)
CCCn1cc(CN2CCCC(C(=O)c3cccc(OC)c3)C2)c(C)n1 (stereo not drawn)	PKA-R2B activ 21 | R2B FP artifact inactive | PKA-R2B confirm inactive
CC[n+]1c(-c2ccccc2)c2cc(N)ccc2c2ccc(N)cc21	MsrA act 9.2, MsrA inhibitor 44 | MsrA activ conf inactive | MsrA inh confirm 49
O=C(Cc1cc(=O)oc2cc(O)ccc12)NN=Cc1ccc(N(CCCl)CCCl)cc1	MsrA inhibitor 7.3 | MsrA inh confirm 6.1
CS(=O)(=O)N1Cc2cc(Br)ccc2-n2nncc2C1	none (no result: MsrA act, PKA-R1A activ, PKA-R2B activ)
O=C1NC(=S)NC(=O)C1=Cc1cccn1-c1ccc(O)cc1	PKA-R1A activ 21 | R1A FP artifact inactive | PKA-R1A act conf inactive
O=c1[nH]c(=S)n(Cc2ccc(F)cc2)c(O)c1/C=N/N1CCCCC1	none
Oc1ccc2c3c1O[C@H]1[C@@H](O)CC[C@@]4(O)[C@@H](C2)N(CC2CCC2)CC[C@]314	PKA-R2B activ 19! | R2B FP artifact inactive | PKA-R2B confirm inactive
Cc1ccccc1-c1ccc2n1Cc1cnnn1-c1ccccc1-2	MsrA inhibitor 5.5 | MsrA inh confirm inactive
CCN(CC)c1ccc(N=Cc2c(O)n(-c3ccccc3C)c(=O)[nH]c2=O)cc1	none
O=C(CCN1CCOCC1)NCC(=O)Nc1ccc(Br)cc1C(=O)c1ccccc1	MsrA act 7.8 | MsrA activ conf inactive
COc1ccc(-c2cc(=NCCC(=O)O)c3cc(C)ccc3o2)cc1	MsrA inhibitor 4.8 | MsrA inh confirm 4.6
COC(=O)C1C(c2ccc(F)cc2)CC2CCC1N2C (stereo not drawn)	none (no result: MsrA act, PKA-R1A activ, PKA-R2B activ)
O=C1CC[C@@]2(O)[C@H]3Cc4ccc(O)c5c4[C@@]2(CCN3CC2CC2)C1O5 (stereo partly drawn)	none (no result: MsrA act, PKA-R1A activ, PKA-R2B activ)
COc1ccc(Cn2c(O)c(/C=N/NC(=O)c3ccccc3O)c(=O)[nH]c2=O)cc1	MsrA inhibitor 6.2 | MsrA inh confirm 5.4
CCOP(=O)(OCC)C(NC(=O)c1ccccc1Cl)=C(Cl)Cl	PKA-R2B activ 19 | R2B FP artifact inactive | PKA-R2B confirm inactive
N/C(=N\N=C\c1ccc(O)cc1O)N[N+](=O)[O-]	none
CC1=C(N2CC2)C(=O)C(CO)=C(N2CC2)C1=O	none
O=C(/C=C/C=C/c1ccccc1)CC1(O)C(=O)Nc2ccccc21 (stereo not drawn)	MsrA inhibitor 7.2 | MsrA inh confirm 5.6
CC(=O)/C=C/c1ccccc1	none
CCOC(=O)CNC(=O)N1Cc2cc(Br)ccc2-n2nncc2C1	none (no result: MsrA act, PKA-R1A activ, PKA-R2B activ)
O=C(NN=Cc1ccc(N(CCCl)CCCl)cc1)c1cc(=O)[nH]c(=O)[nH]1	none
O=c1[nH]c(=S)n(Cc2ccc(F)cc2)c(O)c1C=NCC1CCCO1 (stereo not drawn)	MsrA inhibitor 5.7 | MsrA inh confirm inactive
CCOP(=O)(C(NC(=O)c1ccccc1Cl)=C(Cl)Cl)c1ccccc1 (stereo not drawn)	none
O=C(NCCN1CCC2(CC1)C(=O)NCN2c1ccccc1)c1ccc(F)cc1F	none (no result: MsrA act, PKA-R1A activ, PKA-R2B activ)
COc1ccc(-c2cc(=Nc3ccccc3)c3cc(C)ccc3o2)cc1	none
CCOC(=O)[C@]12Cc3cc(C)ccc3[C@H]1N(C1CCCCC1)C(=O)c1cc(OC)ccc12	none (no result: PKA-R1A activ, PKA-R2B activ)
O=C(Nc1ccccc1)N1Cc2cc(Br)ccc2-n2nncc2C1	none (no result: MsrA act, PKA-R1A activ, PKA-R2B activ)
CC(C)n1c(=O)c(C=Nc2ccc(F)cc2)c(O)n(Cc2ccco2)c1=O	MsrA inhibitor 5.7 | MsrA inh confirm inactive
Cc1ccc(-n2c(O)c(C=NCCN3CCOCC3)c(=O)[nH]c2=O)cc1	none
COc1cc2c(c(OC)c1O)-c1ccc(OC)c(=O)cc1C(NC(=O)C(F)(F)F)CC2 (stereo not drawn)	none
Clc1cc(Cl)cc(CN2Cc3cc(Br)ccc3-n3nncc3C2)c1	none (no result: MsrA act, PKA-R1A activ, PKA-R2B activ)
